Data reported in PubChem BioAssay AID777 (Sanford-Burnham Center for Chemical Genomics, 2007).
About 19,000 (20%) of roughly 96,000 compounds were called active.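 The calls were made as follows: active = blocking of liver enzyme CYP2C9 beyond about 50% at 5 µM (limit read from the data); inactive = the rest.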 Not all results are given here.

target: Cytochrome P450 2C9 (Homo sapiens) (UniProt P11712); assay: blockers of cytochrome P450 2C9 activity – biochemical, luminescence, ADME assay, primary screen (AID 777); details: CYP2C9 Supersomes, luciferin-H conversion, at 5 µM, stronger effect = higher value
Sequence (P11712 whole entry, looked up): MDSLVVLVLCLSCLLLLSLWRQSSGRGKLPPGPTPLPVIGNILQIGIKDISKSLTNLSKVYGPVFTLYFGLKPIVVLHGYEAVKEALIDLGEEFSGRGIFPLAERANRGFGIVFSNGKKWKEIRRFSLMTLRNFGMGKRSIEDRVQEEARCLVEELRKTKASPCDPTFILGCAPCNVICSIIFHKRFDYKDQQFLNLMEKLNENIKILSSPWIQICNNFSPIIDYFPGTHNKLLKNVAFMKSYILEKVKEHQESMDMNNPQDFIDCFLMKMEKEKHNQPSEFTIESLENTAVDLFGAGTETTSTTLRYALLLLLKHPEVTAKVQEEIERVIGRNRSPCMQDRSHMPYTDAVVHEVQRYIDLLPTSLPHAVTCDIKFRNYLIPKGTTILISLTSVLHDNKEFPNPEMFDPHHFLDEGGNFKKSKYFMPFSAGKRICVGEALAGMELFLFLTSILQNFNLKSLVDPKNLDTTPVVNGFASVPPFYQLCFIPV

Row | SMILES | inhibition
1 | COc1cccc(-c2nnc(SCCOc3ccc4c(C)cc(=O)oc4c3)o2)c1 | 42.3% (inactive)
2 | N#Cc1ccc(OCCN2C(=O)NC3(CCSC3)C2=O)cc1 (stereo not given) | -24.2% (inactive)
3 | COc1cc(NS(=O)(=O)c2ccc(N/C=C(\C=O)c3nc4cc(Cl)ccc4o3)cc2)nc(OC)n1 | 39.2% (inactive)
4 | COc1ccc2c(c1OC)C(=O)N(c1ncn[nH]1)C2 | -23.9% (inactive)
5 | CCOc1cc2[nH]c(=S)n(Cc3ccc(C(=O)NCCOC)cc3)c(=O)c2cc1OCC | -7.8% (inactive)
6 | O=C1c2ccccc2C(=O)N1Cc1cc(-c2ccccc2Cl)no1 | -135% (inactive)
7 | O=C(C1CCN(S(=O)(=O)Cc2ccccc2)CC1)N1CCCc2ccccc21 | 51.8% (active)
8 | CCOC(=O)c1ccc(COC(=O)c2cc(=O)[nH]c3ccccc23)o1 | -27.9% (inactive)
9 | CCN(CC)C(=O)CSc1nnc(-c2cnccn2)n1-c1ccc(C)cc1 | 8.8% (inactive)
10 | CC(C)Cc1oc(C(=O)O)cc1CN | -3.5% (inactive)
11 | CC/S(CC1CC1(Cl)Cl)=N\S(=O)(=O)c1ccc(C)cc1 (stereo not given) | -9% (inactive)
12 | CC(C)OC(=O)c1cc(NC(=O)C2C3CCC(O3)C2C(=O)O)cc(C(=O)OC(C)C)c1 (stereo not given) | 79.4% (active)
13 | O=C(Nc1nc2ccc(S(=O)(=O)N3CCCC3)cc2s1)C1CCCO1 (stereo not given) | 46.1% (inactive)
14 | O=C(CSc1nnc(-c2ccco2)n1CC1CCCO1)c1ccccc1 (stereo not given) | -3.9% (inactive)
15 | O=C(O)C1CC=CCC1C(=O)Nc1ccccc1C(=O)N1CCN(c2ccccc2)CC1 (stereo not given) | 6% (inactive)
16 | COc1cccc(/C=N/NC(=O)c2cccc([N+](=O)[O-])c2)c1OS(=O)(=O)c1ccc(C)cc1 | 1.8% (inactive)
17 | CCOc1ccc(NC(=O)CCC(=O)n2nc(C)cc2C)cc1 | 5.6% (inactive)
18 | C=CCOC(=O)C1=C(C)NC(C)=C(C(=O)OCC=C)C1c1cccs1 | 96.8% (active)
19 | CCOc1ccc(CCNC(=O)C(CC)n2nc(C)n3c(cc4sccc43)c2=O)cc1OCC (stereo not given) | 51.6% (active)
20 | COc1ccc(C(=O)OCC(=O)NCC2CCCCC2)cc1S(=O)(=O)N1CCCc2ccccc21 | 9.6% (inactive)
21 | CC(C)Cc1cc(C(=O)Nc2cc(Br)ccc2O)no1 | 18.1% (inactive)
22 | CCCC1CC(C)(C(=O)Cn2[nH]c(=O)ccc2=O)OC1=O (stereo not given) | -20.1% (inactive)

Row | SMILES | inhibition
23 | Cc1ccc(NC(=S)NC(NC(=O)Cc2cccc3ccccc23)C(Cl)(Cl)Cl)cc1 (stereo not given) | 96.6% (active)
24 | Cc1nc2c(-c3ccc(F)cc3)c(C)nn2c(C)c1CCC(=O)N1CCN(c2ccccn2)CC1 | 13.1% (inactive)
25 | CC(=NC1CCN(Cc2ccccc2)CC1)c1c(O)[nH]c(=O)[nH]c1=O | -1.3% (inactive)
26 | Cc1ccsc1C(=O)OCC(=O)c1cc2ccccc2o1 | -30.4% (inactive)
27 | C#CCN1C(=O)C(O)(CC(=O)c2cc(OC)ccc2OC)c2ccccc21 (stereo not given) | 30.3% (inactive)
28 | CCc1nnc(NC(=O)c2ccc(S(=O)(=O)NC3CCCCC3)cc2)s1 | 20.2% (inactive)
29 | O=C1CSC(=O)N1CCOCCN1C(=O)CSC1=O | 7.2% (inactive)
30 | O=C(CCCCCn1c(=O)[nH]c2ccccc2c1=O)NCCc1c[nH]c2ccccc12 | 63.8% (active)
31 | CCCn1c(C)cc(C(=O)COC(=O)c2c(C)nn(-c3ccccc3)c2C)c1C | -31.1% (inactive)
32 | OCCNc1nc2ccccc2[nH]1 | 2.6% (inactive)
33 | CC(=O)c1c(C)[nH]c(C(=O)NCc2ccc(C)cc2)c1C | 49.2% (inactive)
34 | CC1(C)COC(c2cccn2Cc2ccccc2Cl)=N1 | 13.6% (inactive)
35 | CC(C(=O)N1CCOCC1)N1c2cccc3cccc(c23)S1(=O)=O (stereo not given) | -30.6% (inactive)
36 | C=CCN(c1ccc(C(N)=O)cc1)S(C)(=O)=O | -10.7% (inactive)
37 | COC(=O)C1C(=O)c2c([nH]c(C(=O)OCCSC)c2C)CC1C (stereo not given) | 32.8% (inactive)
38 | CCCN1CCN(C(=O)Cn2ncc3ccccc32)CC1 | 1% (inactive)
39 | Cc1ccc(-c2noc(CSc3nnc(-c4ccncc4)n3-c3ccc(F)cc3)n2)cc1 | 70.7% (active)
40 | CCOc1ccc2[nH]c(=O)c(CN(Cc3nnnn3Cc3ccccc3)CC3CCCO3)cc2c1 (stereo not given) | 13% (inactive)
41 | CCCSc1nc2c(c(=O)n(C)c(=O)n2C)n1Cc1ccc(C)cc1 | 9.9% (inactive)
42 | CCC(C)(C)NC(=O)C(c1cccn1C)N(Cc1ccc(C)cc1)C(=O)Cn1nnc2ccccc21 (stereo not given) | 28.4% (inactive)
43 | O=C(CN1CCSCC1)N/N=C/c1ccc(F)cc1F | 7.6% (inactive)
44 | CCCCCN(C(=O)NC(=O)Nc1ccccc1C)S(C)(=O)=O | 32.9% (inactive)

Row | SMILES | inhibition
45 | Nc1ccc(-c2nnc(-c3ccc(-c4ccccc4)cc3)o2)cc1 | 78.7% (active)
46 | C=CCn1c(N)c(C(=O)OCC(C)C)c2nc3ccccc3nc21 | 28.3% (inactive)
47 | CC(C)c1ccc(/C=C/C(=O)NNC(=O)c2cccnc2)cc1 | 6.3% (inactive)
48 | O=C(c1cccc(F)c1)N1CCN(c2ccc([N+](=O)[O-])c(N3CCCCC3)c2)CC1 | 80.7% (active)
49 | Cc1ccc(OCc2nnc(NC(=O)OCC(C)C)s2)cc1 | 20.2% (inactive)
50 | CC(=O)Nc1nonc1-c1nc2ccccc2n1Cc1ccccn1 | 7.4% (inactive)
51 | CCOC(=O)CSC1=C(C#N)C(c2ccco2)C(C(=O)OCc2ccccc2)=C(C)N1 (stereo not given) | 95.5% (active)
52 | CS(=O)(=O)c1ccc2nc(NC(=O)C3C4C=CC(C4)C3C(=O)O)sc2c1 (stereo not given) | -5.4% (inactive)
53 | Cc1cc2cc(CNC(=O)c3cccs3)ccc2[nH]1 | 60.2% (active)
54 | COc1cccc(C(=O)Nc2c3c(nn2-c2cccc(C)c2C)CS(=O)(=O)C3)c1OC | -6.7% (inactive)
55 | COCCNC(=O)CN(C(=O)CCC(=O)Nc1cc(C)on1)c1ccc(C)cc1C | -2.4% (inactive)
56 | C=CCNC(=O)c1cc(-c2ccccc2O)on1 | -48.2% (inactive)
57 | Cc1ccc(Cc2cnc(NC(=O)/C(C#N)=C/c3ccc(-c4cccc([N+](=O)[O-])c4)o3)s2)cc1 | 25.6% (inactive)
58 | C=CCn1c2ccccc2c2nnc(SC(CC)C(=O)Nc3nc(C)c(C(=O)OCC)s3)nc21 (stereo not given) | 75% (active)
59 | COC(=O)C(C(=O)Nc1cccc(C)n1)C1CCCCCC1 (stereo not given) | 33.3% (inactive)
60 | CCOC(=O)c1sc(NC(=O)CSc2ncccn2)c(C#N)c1C | 45.3% (inactive)
61 | CCOc1ccccc1N=C1NC(=O)CS1 | -11.8% (inactive)
62 | COC(=O)C(CC(=O)Nc1cc(C)ccc1C)Nc1ccccc1OC (stereo not given) | 7.7% (inactive)
63 | CCOC(=O)C1CCN(C(=O)C2CCN(S(=O)(=O)N3CCCC3)CC2)CC1 | 20.7% (inactive)
64 | COCCn1nnnc1CN1CCC(NC(=O)Nc2cccc(OC)c2)CC1 | -12.7% (inactive)
65 | N/C(Cc1ccc([N+](=O)[O-])cc1)=N\OC(=O)COc1ccc2ccccc2c1 | 4.4% (inactive)
